According to ChEMBL document CHEMBL3988442, “University of Dundee, Small-Polar-MMV Screening Library” (2021):

Target: T1, Aspartate--tRNA(Asp/Asn) ligase (Mycobacterium tuberculosis (strain ATCC 25618 / H37Rv)) (UniProt P9WFW3); further: in the data most compounds retested in dose-response had high values
T1 sequence (whole entry): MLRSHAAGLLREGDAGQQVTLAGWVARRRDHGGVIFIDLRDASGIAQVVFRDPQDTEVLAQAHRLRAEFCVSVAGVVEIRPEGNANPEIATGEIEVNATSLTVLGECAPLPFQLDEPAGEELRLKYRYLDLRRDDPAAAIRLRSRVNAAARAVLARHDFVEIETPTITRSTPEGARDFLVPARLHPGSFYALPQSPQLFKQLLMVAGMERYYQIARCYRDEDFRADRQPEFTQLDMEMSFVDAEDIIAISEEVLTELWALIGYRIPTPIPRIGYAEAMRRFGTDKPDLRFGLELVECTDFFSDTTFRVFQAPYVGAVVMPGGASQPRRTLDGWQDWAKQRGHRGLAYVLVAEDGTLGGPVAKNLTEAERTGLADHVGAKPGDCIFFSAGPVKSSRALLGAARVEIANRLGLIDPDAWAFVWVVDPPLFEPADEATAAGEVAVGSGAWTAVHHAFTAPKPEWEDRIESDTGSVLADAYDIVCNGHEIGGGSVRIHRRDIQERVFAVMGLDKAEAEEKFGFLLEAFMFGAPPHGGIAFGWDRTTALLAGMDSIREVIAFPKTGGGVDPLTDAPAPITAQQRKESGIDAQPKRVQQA
Assay: Assay for Asp RNA synthetase-1 from Mycobacterium tuberculosis
Assay type: functional
Design: scale not given: direction of the effect not stated beside the values
Details: 30 µM

| SMILES | Percent Effect |
| --- | --- |
| CCS(=O)(=O)c1ccccc1C(=O)NCc1ccnc(N(C)C)c1 | -3.31% |
| Cc1nnc(C(C)N2CCN(Cc3ccc(C#N)cc3)CC2)o1 (centres undefined) | -2.07% |
| O=C(Cc1ccsc1)N1CCCC(c2n[nH]c3nccnc23)C1 (centres undefined) | -5.85% |
| Cc1nccn1C1CCCN(C(=O)c2cc3ccccc3[nH]2)C1 (centres undefined) | 0.714% |
| CCN(Cc1nc2c(cnn2C)c(=O)[nH]1)c1cccc(F)c1 | 1.24% |
| Cc1cc(N2CCN(Cc3ccccc3)CC(O)C2)cc(C)n1 (centres undefined) | -5.25% |
| CCC(=O)NC1CCN(c2cccc(CC)c2)CC1 | 1.79% |
| O=c1nc(CNc2ccccc2)[nH]n1Cc1ccccc1 | 3.89% |
| Cc1nc(C2CCCN(C(=O)c3ccc(Cn4cccn4)o3)C2)no1 (centres undefined) | -5.64% |
| Cc1nc(CN2CCCn3c(nc(Cn4ccnc4)cc3=O)C2)cs1 | 0.435% |
| Cc1cc(F)ccc1CN1CCCC2(C1)OCCO2 | -5.59% |
| Cc1cnn(CCC(=O)N2CCCC(c3nc(C)no3)C2)c1 (centres undefined) | 4.08% |
| Cc1ccc(C)c(C(=O)CN2C(=O)c3ccccc3CS2(=O)=O)c1 | 2.42% |
| CCCOCC(=O)NS(=O)(=O)c1ccc2c(c1)OCCCO2 | 1.8% |
| COCC1Cn2nnc(-c3cnn(C)c3)c2CN1Cc1ccc(C)s1 (centres undefined) | 1.73% |
| CCOc1ccccc1-c1noc(CN2CCCC(O)C2)n1 (centres undefined) | -5.33% |
| CCNC(=O)[C@@H]1C[C@@H](NC(=O)Cc2ccncc2)CN1Cc1ccsc1 | -3.17% |
| COCCCN(CCOC)C(=O)Nc1ccccc1Br | -10.6% |
| Cc1nc(C)n(C2CCCN(C(=O)CCc3ccncc3)C2)n1 (centres undefined) | -6.6% |
| O=C1CO[C@@H]2CN(CC3CCOCC3)C[C@H]2N1CC1CC1 | 14.8% |
| COc1ccccc1CC1CCCN(CC(=O)N2CCOCC2)C1 (centres undefined) | -1.41% |

Target: Shiga toxin 2 (Escherichia coli O157:H7) (UniProt P09385+P09386)
Assay: E. coli 0.157:H7 Shiga Toxin SOP - stx2 screening assay
Assay type: functional
Design: scale not given: direction of the effect not stated beside the values
Details: 30 µM

| SMILES | Percent Effect |
| --- | --- |
| O=C(Cn1nc2c(cc1=O)CCCC2)N[C@@H](Cc1ccccc1)C(=O)O | -48% |
| Cc1ccc(C(=O)NC(CN2CCCC2=O)c2ccccc2)c(=O)[nH]1 (centres undefined) | 2.19% |
| CNC(=O)[C@@]12CCO[C@@H]1CCN(Cc1scnc1C)C2 | -2.91% |
| O=C(C1CC1)N1CCCC1C1CCN(Cc2ccccc2)CC1 (centres undefined) | -13.2% |
| CC(C)c1nc(C2CCCN(C(=O)c3ccc4nccn4c3)C2)no1 (centres undefined) | 29.2% |
| Nc1cc(CCC2CN(Cc3ccc(C(=O)O)cc3)CCO2)ccn1 (centres undefined) | 55.2% |
| C=Cn1ncc(CN2C[C@@H]3CCCN3C[C@@H]2Cc2ccccc2)c1C | 2.92% |
| COc1cccc(COCC(O)CN2CC(n3cccn3)C2)c1 (centres undefined) | 16.5% |
| CC(=O)Nc1nc(C(=O)N2CCCC(c3cc(C)[nH]n3)C2)cs1 (centres undefined) | -12.2% |
| Cc1nc(CN2CCN(CC(=O)Nc3c(C)cccc3C)CC2)no1 | -6.23% |
| COc1ccc(CN(Cc2cccnc2)CC2CCCO2)c(OC)c1 (centres undefined) | -13.4% |
| CC(=O)c1cc(CC(=O)NCc2c(F)cccc2F)cs1 | 4.94% |
| O=C(c1ccco1)N1CC[C@H]2[C@H]1CCN2CC1CCOCC1 | -28% |
| Cc1cc(CNCc2c(C)nn(C)c2N2CCOCC2)no1 | 16.5% |
| CS(=O)(=O)CCN1CCC2(CCCN(C3CCOCC3)C2=O)C1 (centres undefined) | -11.9% |
| Cc1ccc(CNS(=O)(=O)CC2=NC(=O)n3cccc3C2=O)cc1 | 4.1% |
| Cc1cccc(-c2nc(C)nn2CC(=O)NC2CCCC2)c1 | -29.1% |

| SMILES | Percent Effect |
| --- | --- |
| O=C(c1cccnc1)N1C[C@@H]2CC[C@H](C1)N(Cc1cc(F)ccc1F)C2 | 1.2% |
| COc1cccc(CNc2c(C)cnc3c2c(=O)n(C)c(=O)n3C)c1 | -31.1% |
| CCS(=O)(=O)c1ccccc1C(=O)NCc1ccnc(N(C)C)c1 | -44.7% |
| Cc1nnc(C(C)N2CCN(Cc3ccc(C#N)cc3)CC2)o1 (centres undefined) | 20% |
| O=C(Cc1ccsc1)N1CCCC(c2n[nH]c3nccnc23)C1 (centres undefined) | 6.36% |
| Cc1nccn1C1CCCN(C(=O)c2cc3ccccc3[nH]2)C1 (centres undefined) | 0.146% |
| CCN(Cc1nc2c(cnn2C)c(=O)[nH]1)c1cccc(F)c1 | -7.65% |
| Cc1cc(N2CCN(Cc3ccccc3)CC(O)C2)cc(C)n1 (centres undefined) | -16.3% |
| CCC(=O)NC1CCN(c2cccc(CC)c2)CC1 | 5.5% |
| O=c1nc(CNc2ccccc2)[nH]n1Cc1ccccc1 | 2.45% |
| Cc1nc(C2CCCN(C(=O)c3ccc(Cn4cccn4)o3)C2)no1 (centres undefined) | 12.3% |
| Cc1nc(CN2CCCn3c(nc(Cn4ccnc4)cc3=O)C2)cs1 | -3.23% |
| Cc1cc(F)ccc1CN1CCCC2(C1)OCCO2 | 10.5% |
| Cc1cnn(CCC(=O)N2CCCC(c3nc(C)no3)C2)c1 (centres undefined) | 3.29% |
| Cc1ccc(C)c(C(=O)CN2C(=O)c3ccccc3CS2(=O)=O)c1 | -18.8% |
| CCCOCC(=O)NS(=O)(=O)c1ccc2c(c1)OCCCO2 | 17.6% |
